Data: PubChem BioAssay AID1159580 (chemical genetic matrix, 2015)
Among all 5,500 compounds or so, about 2,000 (36%) were called active. About 18% were inconclusive and are not listed. No stated cut-off is given here; in the data, active means normalized growth mostly below about 0.91 (no sharp cut-off); inconclusive means no clear call, values can overlap the other calls; inactive means mostly above about 0.92. This is one part of the list.

Experiment: chemical genetic growth profiling, strain panel (AID 1159580);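 further: tested at 20 µM; growth read once vehicle control cultures reached saturation at 30 °C; 1 = growth at the plate median or of vehicle wells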
Settings: growth OD

Measured: normalized growth

COc1ccc2c(c1)OC/C(=C\c1ccc(OC)c(O)c1)C2=O
inactive: S. cerevisiae deletion strains, locus YJR066W, strain TOR1, stronger effect = lower value 0.891 | S. cerevisiae deletion strains, locus YKL068W, stronger effect = lower value 0.948 | S. cerevisiae deletion strains, locus YKR026C, strain gcn3, stronger effect = lower value 0.946 | S. cerevisiae deletion strains, locus YKR091W, strain srl3, stronger effect = lower value 0.962 | S. cerevisiae deletion strains, locus YLL026W, stronger effect = lower value 0.931 | S. cerevisiae deletion strains, locus YLL041C, strain sdh2, stronger effect = lower value 0.955 | S. cerevisiae deletion strains, locus YLR113W, strain HOG1, stronger effect = lower value 0.909 | S. cerevisiae deletion strains, locus YLR357W, strain rsc2, stronger effect = lower value 0.964 | S. cerevisiae deletion strains, locus YLR370C, strain arc18, stronger effect = lower value 0.938 | S. cerevisiae deletion strains, locus YLR384C, strain iki3, stronger effect = lower value 0.95 | S. cerevisiae deletion strains, locus YMR129W, stronger effect = lower value 0.946 | S. cerevisiae deletion strains, locus YMR231W, strain pep5, stronger effect = lower value 0.977 | S. cerevisiae deletion strains, locus YNL183C, strain NPR1, stronger effect = lower value 0.924 | S. cerevisiae deletion strains, locus YNL209W, strain ssb2, stronger effect = lower value 0.938 | S. cerevisiae deletion strains, locus YNL248C, strain rpa49, stronger effect = lower value 0.902 | S. cerevisiae deletion strains, locus YNL322C, strain KRE1 (second series), stronger effect = lower value 0.95 | S. cerevisiae deletion strains, locus YNR049C, strain mso1, stronger effect = lower value 0.955 | S. cerevisiae deletion strains, locus YOL006C, strain TOP1, stronger effect = lower value 0.563 | S. cerevisiae deletion strains, locus YOL012C, strain htz1 0.356 | S. cerevisiae deletion strains, locus YOR061W, strain CKA2, stronger effect = lower value 0.93 | S. cerevisiae deletion strains, locus YOR080W, strain dia2, stronger effect = lower value 0.925 | S. cerevisiae deletion strains, locus YOR231W, strain MKK1, stronger effect = lower value 0.995 | S. cerevisiae deletion strains, locus YOR265W, strain rbl2, stronger effect = lower value 0.941 | S. cerevisiae deletion strains, locus YPL240C, strain hsp82, stronger effect = lower value 0.929 | S. cerevisiae deletion strains, locus YPL241C, strain CIN2, stronger effect = lower value 0.958 | S. cerevisiae deletion strains, locus YPL256C, strain CLN2, stronger effect = lower value 0.958 | S. cerevisiae deletion strains, locus YPR141C, strain kar3, stronger effect = lower value 0.924
active: S. cerevisiae deletion strains, locus YKL009W, strain mrt4, stronger effect = lower value 0.843 | S. cerevisiae deletion strains, locus YKL085W, strain MDH1 (second series), stronger effect = lower value 0.915 | S. cerevisiae deletion strains, locus YKL085W, strain MDH1, stronger effect = lower value 0.915 | S. cerevisiae deletion strains, locus YKL160W, strain elf1, stronger effect = lower value 0.831 | S. cerevisiae deletion strains, locus YKL190W, strain CNB1, stronger effect = lower value 0.81 | S. cerevisiae deletion strains, locus YKR001C, strain vps1, stronger effect = lower value 0.651 | S. cerevisiae deletion strains, locus YLL001W, strain dnm1, stronger effect = lower value 0.823 | S. cerevisiae deletion strains, locus YLR027C, strain aat2, stronger effect = lower value 0.84 | S. cerevisiae deletion strains, locus YLR039C, strain RIC1, stronger effect = lower value 0.51 | S. cerevisiae deletion strains, locus YLR058C, strain SHM2, stronger effect = lower value 0.774 | S. cerevisiae deletion strains, locus YLR102C, strain apc9, stronger effect = lower value 0.824 | S. cerevisiae deletion strains, locus YLR221C, strain rsa3, stronger effect = lower value 0.841 | S. cerevisiae deletion strains, locus YLR258W, strain gsy2, stronger effect = lower value 0.891 | S. cerevisiae deletion strains, locus YLR262C, strain YPT6 (second series), stronger effect = lower value 0.719 | S. cerevisiae deletion strains, locus YLR262C, strain YPT6, stronger effect = lower value 0.423 | S. cerevisiae deletion strains, locus YLR268W, strain sec22, stronger effect = lower value 0.709 | S. cerevisiae deletion strains, locus YLR320W, strain mms22, stronger effect = lower value 0.652 | S. cerevisiae deletion strains, locus YLR330W, strain CHS5, stronger effect = lower value 0.467 | S. cerevisiae deletion strains, locus YLR342W, strain FKS1 (second series), stronger effect = lower value 0.702 | S. cerevisiae deletion strains, locus YLR342W, strain FKS1, stronger effect = lower value 0.885 | S. cerevisiae deletion strains, locus YLR371W, strain rom2, stronger effect = lower value 0.584 | S. cerevisiae deletion strains, locus YLR418C, strain cdc73, stronger effect = lower value 0.322 | S. cerevisiae deletion strains, locus YML016C, strain PPZ1, stronger effect = lower value 0.791 | S. cerevisiae deletion strains, locus YML032C, strain rad52, stronger effect = lower value 0.787 | S. cerevisiae deletion strains, locus YML120C, strain ndi1, stronger effect = lower value 0.858 | S. cerevisiae deletion strains, locus YML124C, strain tub3, stronger effect = lower value 0.865 | S. cerevisiae deletion strains, locus YMR058W, strain fet3, stronger effect = lower value 0.846 | S. cerevisiae deletion strains, locus YMR078C, strain ctf18, stronger effect = lower value 0.458 | S. cerevisiae deletion strains, locus YMR125W, strain sto1, stronger effect = lower value 0.863 | S. cerevisiae deletion strains, locus YMR205C, strain PFK2, stronger effect = lower value 0.768 | S. cerevisiae deletion strains, locus YMR223W, strain ubp8, stronger effect = lower value 0.761 | S. cerevisiae deletion strains, locus YMR307W, strain GAS1, stronger effect = lower value 0.557 | S. cerevisiae deletion strains, locus YNL067W, strain RPL9B, stronger effect = lower value 0.774 | S. cerevisiae deletion strains, locus YNL071W, strain lat1, stronger effect = lower value 0.369 | S. cerevisiae deletion strains, locus YNL233W, strain BNI4, stronger effect = lower value 0.448 | S. cerevisiae deletion strains, locus YNL250W, strain rad50, stronger effect = lower value 0.885 | S. cerevisiae deletion strains, locus YNL271C, strain bni1, stronger effect = lower value 0.865 | S. cerevisiae deletion strains, locus YNL298W, strain CLA4, stronger effect = lower value 0.895 | S. cerevisiae deletion strains, locus YNL307C, strain MCK1, stronger effect = lower value 0.127 | S. cerevisiae deletion strains, locus YNL322C, strain KRE1, stronger effect = lower value 0.793 | S. cerevisiae deletion strains, locus YNR052C, strain pop2, stronger effect = lower value 0.885 | S. cerevisiae deletion strains, locus YOL147C, strain pex11, stronger effect = lower value 0.542 | S. cerevisiae deletion strains, locus YOR001W, strain rrp6, stronger effect = lower value 0.848 | S. cerevisiae deletion strains, locus YOR069W, strain VPS5, stronger effect = lower value 0.807 | S. cerevisiae deletion strains, locus YOR070C, strain gyp1, stronger effect = lower value 0.882 | S. cerevisiae deletion strains, locus YOR083W, strain WHI5, stronger effect = lower value 0.869 | S. cerevisiae deletion strains, locus YOR106W, strain vam3, stronger effect = lower value 0.847 | S. cerevisiae deletion strains, locus YOR136W, strain idh2, stronger effect = lower value 0.796 | S. cerevisiae deletion strains, locus YOR144C, strain elg1, stronger effect = lower value 0.766 | S. cerevisiae deletion strains, locus YOR184W, strain ser1, stronger effect = lower value 0.472 | S. cerevisiae deletion strains, locus YOR270C, strain vph1, stronger effect = lower value 0.661 | S. cerevisiae deletion strains, locus YOR290C, strain snf2, stronger effect = lower value 0.789 | S. cerevisiae deletion strains, locus YOR316C, strain cot1, stronger effect = lower value 0.882 | S. cerevisiae deletion strains, locus YPL051W, strain arl3, stronger effect = lower value 0.836 | S. cerevisiae deletion strains, locus YPL055C, strain LGE1, stronger effect = lower value 0.576 | S. cerevisiae deletion strains, locus YPL078C, strain atp4, stronger effect = lower value 0.836 | S. cerevisiae deletion strains, locus YPL106C, strain sse1, stronger effect = lower value 0.729 | S. cerevisiae deletion strains, locus YPR119W, strain clb2, stronger effect = lower value 0.859 | S. cerevisiae deletion strains, locus YPR163C, strain tif3, stronger effect = lower value 0.351 | S. cerevisiae deletion strains, locus YPR167C, strain met16, stronger effect = lower value 0.811 | S. cerevisiae deletion strains, strain wtn01, stronger effect = lower value 0.711 | S. cerevisiae strains, strain wild type, stronger effect = lower value 0.663
